37 compounds from PMC5540273 (PLoS ONE, 2017) can be followed below.
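Note: KINOMEscan kinase panel screen.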

The assay concerns PHKG1. The conditions noted are these: concentration: 1 μM, replicates: in singlicate; n = 1.
As for `FC(F)(F)c1ccc(/C=C/c2cncnc2Nc2ccc3[nH]c(Cc4ccccc4)nc3c2)cc1` [GW709199], the “%Inh” value was found to be 43%.

Regarding `COc1ccc(Nc2nccc(NCCNC(=O)c3cc4ccccc4s3)n2)cc1` [GSK1379896], the “%Inh” value was 0%.

Regarding `Cl.Cl.NCC(NCc1ccc(-c2ccnc3[nH]ccc23)s1)c1ccccc1` (stereo not shown) [GSK1321565], the “%Inh” value stood at 19%.

On to `O=C(Nc1cccc(-c2nn3ncccc3c2-c2ccnc(Nc3ccccc3)n2)c1)c1c(F)cccc1F` [GSK198271], for which the “%Inh” value was determined as 0%.

`Cn1cc(-c2ccc3c(c2)CCN3C(=O)Cc2cccc(F)c2)c2c(N)ncnc21` [GSK2603358]: the “%Inh” value is recorded as 1%.

In the case of `Nc1ncc(-c2cccnc2)c2scc(-c3ccc4c(c3)CCN4C(=O)Cc3ccccc3)c12` [GSK683281], the “%Inh” value is listed as 18%.

With `COC(=O)Nc1nc2cc(Oc3ccc(NC(=O)Nc4cc(C(F)(F)F)ccc4F)cn3)ccc2[nH]1.Cl.Cl` [GW681170], the “%Inh” value was 0%.

On to `CCn1c(-c2nonc2N)nc2c(C#CC(C)(C)O)nc(OC[C@H](N)c3ccccc3)cc21` [GSK943949], for which the “%Inh” value came out at 0%.

For `COc1ccc(Nc2nccc(N3CCC(NC(=O)Nc4cccc(OC)c4)C3)n2)cc1` (stereo not shown) [GSK1379742], the “%Inh” value was 17%.

Turning to `O=C(Nc1cccc(Oc2ccc3nc(NC(=O)C4CC4)cn3n2)c1)c1ccccc1C(F)(F)F`, the “%Inh” value was determined as 18%.

As to `Fc1ccc(-c2ncn(C3CCNCC3)c2-c2ccnc(Oc3ccc(-c4ccccc4)cc3)n2)cc1` [SB-245391], the “%Inh” value was 0%.

Turning to `CC(=O)Nc1nc2cnc(Nc3cc(NC(=O)c4cccc(C5(C#N)CC5)c4Cl)ccc3C)nc2s1`, the “%Inh” value stood at 12%.

For the compound `Clc1ccc(-c2nn3ncccc3c2-c2ccnc(Nc3ccc4c(c3)OCCO4)n2)cc1` [GW829116], the “%Inh” value came out at 0%.

On to `O=C(Nc1ccccc1F)NC1CCN(c2ccnc(Nc3ccc(F)cc3)n2)CC1` [GSK1379800], for which the “%Inh” value turned out to be 0%.

As for `c1ccc(-c2cnc3nccnn23)cc1` [AH20685], the “%Inh” value stood at 40%.

On to `COc1cc2c(cc1OCCN1CCNCC1)ncc1c3ccc(C#N)cc3[nH]c21`, for which the “%Inh” value was 98.7%.

As to `COc1cccc(C2=C(Nc3ccc(Cl)c(C(=O)O)c3)C(=O)NC2=O)c1` [SB-390769], the “%Inh” value came to 0%.

`O=C(O)C(F)(F)F.O=C(O)C(F)(F)F.O=c1[nH]ccc2nc(N[C@@H]3CCCNC3)nc(Nc3ccc(S(=O)(=O)N4CCOCC4)cc3)c12` [GSK2177277]: the “%Inh” value came out at 97.7%.

Regarding `COc1cccc(NC(=O)NC2CCN(c3ccnc(Nc4cc(OC)c(OC)c(OC)c4)n3)C2)c1` (stereo not shown) [GSK1379763], the “%Inh” value stood at 0%.

Consider `O=c1[nH]cc(-c2ccc(N3CCOCC3)cc2)c2sc(-c3cn[nH]c3)cc12` [GSK2276055], for which the “%Inh” value is given as 0%.

`Nc1ncc(-c2ccc3nccc(-c4ccncc4)c3c2)cc1S(=O)(=O)N1CCOCC1` [GSK1627798]: the “%Inh” value is listed as 0%.

As for `Cl.c1ccc(-c2ccc3c(Nc4ccc5[nH]ncc5c4)ccnc3c2)nc1` [GW440137], the “%Inh” value was found to be 0%.

Turning to `Cc1ccc(C)c(NC(=O)NC2CCN(c3ccnc(Nc4ccc(F)cc4)n3)C2)c1` (stereo not shown) [GSK1379720], the “%Inh” value amounted to 0%.

As for `Cl.Cl.NCC(NC(=O)c1cc(-c2ccccc2)c(-c2ccnc3[nH]ccc23)s1)c1ccccc1` (stereo not shown) [GSK1321561], the “%Inh” value came to 0%.

`Cc1occc1-c1ncc(OC[C@@H](N)Cc2c[nH]c3ccccc23)cc1-c1ccc2[nH]nc(C)c2c1.O=C(O)C(F)(F)F` [GSK682037]: the “%Inh” value worked out at 0%.

For `CN(c1ccc(NC(=O)Nc2cc(C(F)(F)F)ccc2F)cc1)c1ccnc(Nc2ccc(S(N)(=O)=O)cc2)n1` [GW809893], the “%Inh” value came to 14%.

For the compound `CC(C)c1nc(-c2cccc(NS(=O)(=O)c3c(F)cccc3F)c2F)c(-c2ccnc(Nc3ccc(N4CCOCC4)nc3)n2)s1` [GSK2008607], the “%Inh” value stood at 0%.

As to `Cc1cccc(Nc2nc(N[C@H]3CCNC3)ncc2C(N)=O)c1.Cl` [GSK2197149], the “%Inh” value was 66%.

As to `COc1cccc(C(=O)Nc2cccc(Oc3ccc4nc(NC(=O)C5CC5)cn4n3)c2)c1`, the “%Inh” value came to 0%.

In the case of `Cl.c1ccc(-c2ccc3c(Nc4ccc5[nH]ccc5c4)ccnc3c2)nc1` [GW440138], the “%Inh” value is 0%.

Turning to `CC(=O)N1CCN(c2ccc(Nc3nccc(-c4sc(C(C)C)nc4-c4cccc(NS(=O)(=O)c5cccc(Cl)c5)c4)n3)cn2)CC1` [GSK1660437], the “%Inh” value amounted to 0%.

On to `CCn1c(-c2nonc2N)nc2c(C#CC(C)(C)O)ncc(OCCCCN)c21.O=C(O)C(F)(F)F.O=C(O)C(F)(F)F` [GSK507274], for which the “%Inh” value is 5%.

With `O=C(Nc1cccc(-c2nn3ccccc3c2-c2ccnc(Nc3cccc(C(F)(F)F)c3)n2)c1)c1c(F)cccc1F` [GSK292658], the “%Inh” value amounted to 0%.

With `O=C(NC1CCN(c2ccnc(Nc3ccc(F)cc3)n2)C1)c1cc2ccccc2s1` (stereo not shown) [GSK1379716], the “%Inh” value was 19%.

With `COc1cc(Nc2nccc(-c3c(-c4cccc(NC(=O)c5c(F)cccc5F)c4)nn4ncccc34)n2)cc(OC)c1OC` [GSK327238], the “%Inh” value worked out at 0%.

Consider `COc1cccc(-c2ccc3c(NC(=O)C4CC4)n[nH]c3n2)c1` [SB-710903], for which the “%Inh” value is on record as 0%.

As to `Cn1cc(-c2ccc3c(c2)CCN3C(=O)Cc2cccc(Cl)c2)c2c(N)ncnc21` [GSK2606590], the “%Inh” value was 17%.
